Data as given in PubChem BioAssay (NCATS).
Records with an inconclusive call do not appear. Entries that show only a call come without a potency. The source made the active and inactive calls. Unless noted, the call rests on the fitted dose curve; in most records, active means well fitted curve in the direction sought with a large enough effect; inconclusive means small, poorly fitted or top-dose-only effect, or another doubt; inactive means no such curve, though single readings can be large; an effect the other way counts as inactive or inconclusive.

Tests used:
[1] = qHTS for Inhibitors of the Functional Ribonucleoprotein Complex (vRNP) of Lassa (LASV) Arenavirus: Viability assay - alamar blue signal for LASV Primary Screen (AID 1347083; calls by dose curve; tested in HEK293 reporter line; further: series mostly up to about 57 µM; nearly all actives have a fitted effect of over 80% in size)
[2] = qHTS for Inhibitors of the Functional Ribonucleoprotein Complex (vRNP) of Lymphocytic Choriomeningitis Arenaviruses (LCMV): Viability assay - alamar blue signal for LCMV Primary Screen (AID 1347085; calls by dose curve; tested in HEK293 reporter line; further: series mostly up to about 57 µM; nearly all actives have a fitted effect of over 80% in size)
[3] = target: Nucleoprotein (Lymphocytic choriomeningitis virus (strain Armstrong)) (UniProt P09992); assay: qHTS for Inhibitors of the Functional Ribonucleoprotein Complex (vRNP) of Lymphocytic Choriomeningitis Arenaviruses (LCMV): LCMV Primary Screen - GLuc reporter signal (AID 1347086; calls by dose curve; further: series mostly up to about 57 µM; nearly all actives have a fitted effect of over 70% in size)
[4] = qHTS of pediatric cancer cell lines to identify multiple opportunities for drug repurposing: Primary screen for TC32 cells (AID 1347089); further: nearly all actives have a fitted effect of over 60% in size
Outline: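 In the primary qHTS, MIPE compounds were tested at 11 concentrations (0.78 nM to 46 µM) and NPC compounds at 8 (0.59 nM to 46 µM) on TC32 cells for 48 h. CellTiter-Glo luminescence gave viability.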

[5] = qHTS of pediatric cancer cell lines to identify multiple opportunities for drug repurposing: Primary screen for DAOY cells (AID 1347090); further: series mostly up to about 46 µM; nearly all actives have a fitted effect of over 55% in size
Outline: (§1)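 Viability measured as metabolically active cells via CellTiter-Glo luminescence following 48 hours of compound exposure, 11-point dilutions in confirmatory testing. 500-1,000 cells/well plated 5 hours before dosing; controls were DMSO and 2.3 µM bortezomib.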

[6] = qHTS of pediatric cancer cell lines to identify multiple opportunities for drug repurposing: Primary screen for SJ-GBM2 cells (AID 1347091); further: potency means the concentration at half of the fitted maximal effect
Outline: as §1

[7] = qHTS of pediatric cancer cell lines to identify multiple opportunities for drug repurposing: Primary screen for A673 cells (AID 1347092); further: nearly all actives have a fitted effect of over 45% in size
Outline: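 48 h compound exposure, A673, 500-1,000 cells/well, 37 degrees C/5% CO2. MIPE: 11-point, 0.78 nM-46 µM; NPC: 8-point, 0.59 nM-46 µM (final). Readout CellTiter-Glo luminescence after 15 min RT.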

[8] = qHTS of pediatric cancer cell lines to identify multiple opportunities for drug repurposing: Primary screen for BT-37 cells (AID 1347094); further: series mostly up to about 57 µM
Outline: (§2)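 Readout: CellTiter-Glo luminescence, 48 h treatment. Controls DMSO (neutral) and bortezomib 2.3 µM final (positive). Potency and efficacy taken from primary-screen concentration-response curves.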

[9] = qHTS of pediatric cancer cell lines to identify multiple opportunities for drug repurposing: Primary screen for NB-EBc1 cells (AID 1347095)
Outline: as §2

[10] = qHTS of pediatric cancer cell lines to identify multiple opportunities for drug repurposing: Primary screen for Saos-2 cells (AID 1347097); further: nearly all actives have a fitted effect of over 40% in size
Outline: as §2

[11] = qHTS of pediatric cancer cell lines to identify multiple opportunities for drug repurposing: Primary screen for SK-N-SH cells (AID 1347098); further: nearly all actives have a fitted effect of over 65% in size
Outline: (§3)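 Cells (500-1,000/well) rested 5 h, then received compounds for 48 h; metabolically active cells were measured by CellTiter-Glo luminescence. Final concentrations spanned up to 46 µM (MIPE, 11-point) or 0.59 nM-46 µM (NPC, 8-point) in primary screens, 11-point in follow-ups.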

[12] = qHTS of pediatric cancer cell lines to identify multiple opportunities for drug repurposing: Primary screen for NB1643 cells (AID 1347099); further: nearly all actives have a fitted effect of over 50% in size
Outline: as §2

[13] = qHTS of pediatric cancer cell lines to identify multiple opportunities for drug repurposing: Primary screen for LAN-5 cells (AID 1347100)
Outline: (§4)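 Viability after 48 h compound treatment at 37C, 500-1,000 cells/well, read as ATP luminescence with CellTiter-Glo. Primary screens used 11-point (MIPE, 0.78 nM-46 µM) or 8-point (NPC, 0.59 nM-46 µM) final concentrations; follow-up screens used 11-point dilutions.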

[14] = qHTS of pediatric cancer cell lines to identify multiple opportunities for drug repurposing: Primary screen for BT-12 cells (AID 1347101); further: nearly all actives have a fitted effect of over 25% in size
Outline: as §3

[15] = qHTS of pediatric cancer cell lines to identify multiple opportunities for drug repurposing: Primary screen for Rh18 cells (AID 1347102); further: nearly all actives have a fitted effect of over 65% in size
Outline: as §4

[16] = qHTS of pediatric cancer cell lines to identify multiple opportunities for drug repurposing: Primary screen for OHS-50 cells (AID 1347103); further: nearly all actives have a fitted effect of over 40% in size
Outline: as §3

[17] = qHTS of pediatric cancer cell lines to identify multiple opportunities for drug repurposing: Primary screen for RD cells (AID 1347104); further: nearly all actives have a fitted effect of over 55% in size
Outline: as §2

[18] = qHTS of pediatric cancer cell lines to identify multiple opportunities for drug repurposing: Primary screen for MG 63 (6-TG R) cells (AID 1347105); further: nearly all actives have a fitted effect of over 50% in size
Outline: as §2

[19] = qHTS of pediatric cancer cell lines to identify multiple opportunities for drug repurposing: Primary screen for U-2 OS cells (AID 1347096); further: nearly all actives have a fitted effect of over 50% in size
Outline: as §4

[20] = qHTS of pediatric cancer cell lines to identify multiple opportunities for drug repurposing: Primary screen for SK-N-MC cells (AID 1347093); further: series mostly up to about 46 µM
Outline: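 Metabolically active cells were quantified by ATP-dependent luminescence (CellTiter-Glo, 15 min at room temperature) following 48 h treatment. Cells had been plated at 500-1,000 per well and settled for 5 h beforehand.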

Sequence of Nucleoprotein (Lymphocytic choriomeningitis virus (strain Armstrong)) (P09992 whole entry, looked up): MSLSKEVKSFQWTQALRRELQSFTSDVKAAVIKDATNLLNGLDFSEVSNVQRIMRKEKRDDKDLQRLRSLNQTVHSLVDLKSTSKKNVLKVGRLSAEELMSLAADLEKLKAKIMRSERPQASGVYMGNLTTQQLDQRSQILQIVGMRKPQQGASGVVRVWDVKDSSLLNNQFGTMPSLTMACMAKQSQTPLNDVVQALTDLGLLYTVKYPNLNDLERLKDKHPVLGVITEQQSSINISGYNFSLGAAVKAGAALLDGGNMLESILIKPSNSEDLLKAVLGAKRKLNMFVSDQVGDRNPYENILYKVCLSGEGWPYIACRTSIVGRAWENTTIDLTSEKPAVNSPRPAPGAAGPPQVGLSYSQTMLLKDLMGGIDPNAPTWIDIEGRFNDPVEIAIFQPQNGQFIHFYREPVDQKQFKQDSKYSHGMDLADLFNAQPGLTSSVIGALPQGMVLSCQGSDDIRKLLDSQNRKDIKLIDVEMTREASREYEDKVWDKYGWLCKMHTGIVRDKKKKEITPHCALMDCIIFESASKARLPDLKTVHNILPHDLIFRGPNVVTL

SMILES	Potency [1]	Potency [2]	Potency [3]	Potency [4]	Potency [5]	Potency [6]	Potency [7]	Potency [8]	Potency [9]	Potency [10]	Potency [11]	Potency [12]	Potency [13]	Potency [14]	Potency [15]	Potency [16]	Potency [17]	Potency [18]	Potency [19]	Potency [20]
Nc1nc(N)nc(NC2CC2)n1	inactive	inactive	inactive	inactive	inactive	inactive	inactive	inactive	inactive	inactive	inactive	inactive	inactive	inactive	inactive	inactive	inactive			
CCC(C)(C)c1ccc(O)cc1	inactive	inactive	inactive	inactive	inactive	inactive	inactive	inactive	inactive	inactive	inactive	inactive	inactive	inactive	inactive		inactive			
NC(=O)c1cc([N+](=O)[O-])cc([N+](=O)[O-])c1	inactive	inactive	inactive	inactive	inactive	inactive	inactive	inactive	inactive	inactive	inactive		inactive	inactive	inactive	inactive	inactive	inactive		
CC(C)=CC1C(C(=O)OCN2C(=O)C3=C(CCCC3)C2=O)C1(C)C (stereo unspecified)	inactive	inactive	inactive	inactive	inactive	21.1 µM (active)	inactive	inactive							inactive	inactive	inactive	inactive		
C[C@]12CC[C@H]3[C@@H](CCC4=CC(=O)CC[C@@H]43)[C@@H]1CC[C@@H]2OC(=O)CCC1CCCCC1	inactive	inactive	inactive	inactive	inactive		inactive				inactive	inactive		inactive	inactive		inactive	inactive	inactive	
C[C@]12CC[C@H]3[C@@H](CCC4=CC(=O)CC[C@@H]43)[C@@H]1CC[C@@H]2OC(=O)CCc1ccco1	inactive	inactive	inactive	inactive	inactive		inactive	inactive	inactive		inactive	inactive	inactive	inactive	inactive		inactive		inactive	inactive
